This passage reports growth results from PubChem BioAssay (NCI).

This is part of a sample that, as a whole, favours compounds with a hit. Of some 83,000 tested, about 20% had one in any assay.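 How to read the values: 0–100, growth inhibition (40 = 60% inhibited); 0, no net growth; -100 to 0, cell death (-40 = 40% of starting cells died; -100 = all dead).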 Values without a mark were called inactive. Calls of active or inactive are those of the source. The calls were made as follows: active = growth percent below 10; inactive = the rest.

Some test systems named below: DU-145 prostate; K-562 leukemia; MALME-3M melanoma; MDA-MB-231 breast; RXF 393 renal; SF-268 CNS; SF-295 CNS; SF-539 CNS; UACC-257 melanoma; M14 melanoma; HCT-15 colon; HT29 colon; SNB-75 CNS; SNB-19 CNS; U251 CNS; PC-3 prostate; SK-MEL-5 melanoma; UACC-62 melanoma; LOX IMVI melanoma; SK-MEL-28 melanoma.
What all share (experiment): NCI-60 one-dose screen, 48 h (100 = growth as untreated, 0 = no growth, -100 = all killed)
What all share (conditions): 10 µM unless noted

For `CC1(C)OC2[C@@H](CNC(=O)NC(=O)NC(=O)CI)O[C@@H](n3cnc4c(NC(=O)Nc5ccccc5)ncnc43)[C@H]2O1` (stereo not given in full), the growth in the experiment on DU-145 prostate was 105%; in the experiment on K-562 leukemia, 4.48% (active); in the experiment on MALME-3M melanoma, -61.1% (active); in the experiment with MDA-MB-231 breast, 58.4%; in the experiment on RXF 393 renal it was 54.9%; with SF-268 CNS, 73.4%. In addition, the growth is 84.6% in the experiment on SF-295 CNS; 27.2% with SF-539 CNS; 94.7% in the experiment on UACC-257 melanoma; 69.4% in the experiment on M14 melanoma; 17.2% with HCT-15 colon; 9.35% (active) with HT29 colon. Also, the growth with SNB-75 CNS is 80.5%; in the experiment on SNB-19 CNS, 94.6%; in the experiment with U251 CNS, 95.5%; in the experiment on PC-3 prostate it was 68.3%; in the experiment with SK-MEL-5 melanoma it was 103%; with UACC-62 melanoma, 93.8%. In addition, the growth was -79.4% (active) in the experiment on LOX IMVI melanoma and 97.8% in the experiment on SK-MEL-28 melanoma.

Regarding `CCN=Cc1c(O)c(O)c(C(C)C)c2cc(C)c(-c3c(C)cc4c(C(C)C)c(O)c(O)c(C=NCC)c4c3O)c(O)c12`, the growth in the experiment on DU-145 prostate was 53%; with K-562 leukemia it was 16.4%; in the experiment on MALME-3M melanoma, 75.1%; in the experiment on MDA-MB-231 breast, 50.5%; in the experiment on RXF 393 renal, 68.2%; in the experiment on SF-268 CNS it was 44.7%. Besides, the growth with SF-295 CNS is 29.5%; in the experiment with SF-539 CNS it was 55.2%; in the experiment with UACC-257 melanoma it was 85.2%; in the experiment with M14 melanoma, 61.6%; in the experiment with HCT-15 colon, 23.2%; in the experiment with HT29 colon, 25%. Moreover, the growth with SNB-75 CNS was 57.7%; with SNB-19 CNS, 27.3%; in the experiment on U251 CNS it was 25.8%; with PC-3 prostate, 29.4%; with SK-MEL-5 melanoma, 95.4%; in the experiment on UACC-62 melanoma, 76.8%. The growth with LOX IMVI melanoma is 39.1%; with SK-MEL-28 melanoma it was 74.9%.

Regarding `CCN(CC)CCS(=O)(=O)CCNc1ccnc2cc(Cl)ccc12`, the growth was -24% (active) with DU-145 prostate; 7.87% (active) in the experiment on K-562 leukemia; 1.04% (active) in the experiment on MALME-3M melanoma; -2.95% (active) with MDA-MB-231 breast; -17.2% (active) in the experiment on RXF 393 renal; 4.55% (active) with SF-268 CNS. In addition, the growth is 25.9% with SF-295 CNS; -2.68% (active) with SF-539 CNS; 59% with UACC-257 melanoma; -10.5% (active) in the experiment on M14 melanoma; 10.1% in the experiment with HCT-15 colon; -21.1% (active) with HT29 colon. Besides, the growth in the experiment with SNB-75 CNS was 9.48% (active); with SNB-19 CNS, 70%; with U251 CNS, -4.39% (active); with PC-3 prostate it was 33%; in the experiment on SK-MEL-5 melanoma, 29.5%; in the experiment with UACC-62 melanoma, 29.7%. In addition, the growth was 11.3% with LOX IMVI melanoma and 49.5% with SK-MEL-28 melanoma.

`O=C1Nc2ccccc2/C1=C/C(=O)c1ccc(N2CCOCC2)cc1`: the growth with DU-145 prostate is 74%; with K-562 leukemia, 75%; in the experiment on MALME-3M melanoma, 75.9%; in the experiment on MDA-MB-231 breast, 88.4%; in the experiment on RXF 393 renal, 92.2%; in the experiment with SF-268 CNS, 86.5%. Further, the growth with SF-295 CNS is 99.1%; with SF-539 CNS it was 90.8%; in the experiment with UACC-257 melanoma it was 95.7%; in the experiment with M14 melanoma, 99.7%; with HCT-15 colon, 93%; with HT29 colon it was 83.4%. The growth is 90.5% in the experiment on SNB-75 CNS; 93.9% in the experiment with SNB-19 CNS; 81.9% with U251 CNS; 84.6% in the experiment on PC-3 prostate; 101% with SK-MEL-5 melanoma; 83.2% with UACC-62 melanoma. Also, the results for the growth with LOX IMVI melanoma and with SK-MEL-28 melanoma were 88.9% and 107%, respectively.

Turning to `Brc1ccc(-c2nnc3c4[nH]ccc4ncn23)cc1`, the growth was 101% in the experiment on DU-145 prostate; 79.9% in the experiment on K-562 leukemia; 101% in the experiment on MALME-3M melanoma; 44.4% in the experiment on MDA-MB-231 breast; 107% in the experiment on RXF 393 renal; 92.4% in the experiment with SF-268 CNS. Also, the growth in the experiment on SF-295 CNS is 96.1%; in the experiment with SF-539 CNS it was 102%; with UACC-257 melanoma, 109%; in the experiment on M14 melanoma, 102%; in the experiment with HCT-15 colon, 88.6%; with HT29 colon, 94.9%. Besides, the growth in the experiment on SNB-75 CNS was 95.6%; in the experiment with SNB-19 CNS it was 95.5%; with U251 CNS it was 100%; with PC-3 prostate, 90.6%; in the experiment with SK-MEL-5 melanoma it was 93.3%; in the experiment with UACC-62 melanoma it was 72%. In addition, the growth is 85.4% in the experiment on LOX IMVI melanoma and 114% with SK-MEL-28 melanoma.

For the compound `NC(=O)c1cccc(-c2ccc(S(=O)(=O)Nc3ccc4c(c3)N(C(=O)C3CC3)CCC4)cc2)c1`, the growth in the experiment on DU-145 prostate was 76.3%; in the experiment with K-562 leukemia it was 25.6%; in the experiment with MALME-3M melanoma, 39.1%; in the experiment on MDA-MB-231 breast, 46.2%; in the experiment with RXF 393 renal it was 47.7%; in the experiment on SF-268 CNS, 48.8%. Besides, the growth was 18% with SF-295 CNS; 26.3% in the experiment with SF-539 CNS; 46.2% with UACC-257 melanoma; 95.5% with M14 melanoma; 91.9% in the experiment with HCT-15 colon; 13.6% with HT29 colon. Also, the growth in the experiment with SNB-75 CNS was 11.9%; in the experiment on SNB-19 CNS, 48.3%; in the experiment on U251 CNS, 31.3%; in the experiment with PC-3 prostate, 40%; with SK-MEL-5 melanoma it was 11.4%; with UACC-62 melanoma, 26.7%. The growth in the experiment with LOX IMVI melanoma was 41.6%; with SK-MEL-28 melanoma it was 51.7%.

Consider `C=C(C)[C@@H]1CC[C@]2(C(=O)NCCCCCCN(CCCN)CCCN)CC[C@]3(C)[C@H](CC[C@@H]4[C@@]5(C)CC[C@H](OCCCN)C(C)(C)[C@@H]5CC[C@]43C)[C@@H]12`, for which the growth in the experiment on DU-145 prostate is 55% [100 µM]; with K-562 leukemia, 1.52% [100 µM] (active); with MALME-3M melanoma, 43.7% [100 µM]; in the experiment on MDA-MB-231 breast it was 37.3% [100 µM]; in the experiment with RXF 393 renal it was 69.6% [100 µM]; in the experiment on SF-268 CNS, 99.1% [100 µM]. The growth in the experiment with SF-295 CNS is 92.2% [100 µM]; in the experiment with SF-539 CNS, 79.9% [100 µM]; with UACC-257 melanoma it was 88% [100 µM]; in the experiment on M14 melanoma, 106% [100 µM]; with HCT-15 colon, 81.8% [100 µM]; with HT29 colon, 4.21% [100 µM] (active). The growth in the experiment on SNB-75 CNS was 84.5% [100 µM]; in the experiment with SNB-19 CNS it was 80.8% [100 µM]; in the experiment on U251 CNS it was -39.4% [100 µM] (active); with PC-3 prostate, 60.9% [100 µM]; in the experiment on SK-MEL-5 melanoma it was 85.9% [100 µM]; with UACC-62 melanoma, 120% [100 µM]. The growth in the experiment on LOX IMVI melanoma is 5.71% [100 µM] (active); in the experiment on SK-MEL-28 melanoma, 101% [100 µM].

Take `O=C(C[n+]1ccn(CC(OCc2ccc(Cl)cc2Cl)c2ccc(Cl)cc2Cl)c1)c1ccc(F)cc1` (stereo not given): the growth with DU-145 prostate is -93.1% (active); with K-562 leukemia it was -17.2% (active); in the experiment with MALME-3M melanoma, -84.8% (active); in the experiment with MDA-MB-231 breast, -96.7% (active); in the experiment on RXF 393 renal it was -94.2% (active); in the experiment with SF-268 CNS it was -93.3% (active). Also, the growth is -90.2% (active) with SF-295 CNS; -91.9% (active) in the experiment with SF-539 CNS; -89.6% (active) with UACC-257 melanoma; -97.3% (active) with M14 melanoma; 75.7% with HCT-15 colon; -73.8% (active) in the experiment on HT29 colon. Also, the growth is -99% (active) in the experiment with SNB-75 CNS; -95.9% (active) in the experiment with SNB-19 CNS; -81.7% (active) with U251 CNS; -88.5% (active) in the experiment on PC-3 prostate; -99.3% (active) in the experiment with SK-MEL-5 melanoma; -95.8% (active) in the experiment on UACC-62 melanoma. In addition, the growth with LOX IMVI melanoma was -87.4% (active); in the experiment on SK-MEL-28 melanoma, -95.5% (active).
